Reference: PubChem BioAssay (EPA / NIEHS)
Where “and” joins values, the source holds several entries; their conditions need not be identical. Equal entries are not always repeated. Records with an inconclusive call do not appear. The source holds several records for some structures; these can differ, active in one and inactive in another. Calls of active or inactive are those of the source. The calls were made as follows, unless noted: active = hit-call score of the fitted dose curve at least 0.9, where 1 is the maximum; inactive = score below 0.9.

Assays:
[1] = ATG_NFI_CIS: Attagene CIS-FACTORIAL HepG2 Assay for human Nuclear Factor I (NFI) (AID 2282989); settings: HepG2 cis-regulatory reporter, NFI response element transcription; actives raise or lower the signal
How it was run: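 HepG2, transient MRTU, 24 h exposure; RNA→cDNA→PCR→FAM label→HpaI→CE fluorescence. Bidirectional fit, DMSO = baseline.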

[2] = target: Myc proto-oncogene protein (Homo sapiens) (UniProt P01106); assay: ATG_Myc_CIS: Attagene CIS-FACTORIAL HepG2 Assay for human Myelocytomatosis (Myc) Proto-Oncogene Transcription Factor (AID 2282990); settings: HepG2, Attagene cis-reporter transcription factor activity; actives raise or lower the signal
How it was run: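 Multiplexed cis-reporter transcription in HepG2 cells after 24 h chemical treatment. Reporter mRNA measured by RT-PCR and capillary electrophoresis fluorescence; activity fitted bidirectionally against DMSO control.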

[3] = ATG_NF_kB_CIS: Attagene CIS-FACTORIAL HepG2 Assay for human Nuclear Factor Kappa B (NF-kB) (AID 2282991); settings: HepG2 Attagene cis-factorial NF-kB reporter mRNA; actives raise or lower the signal
How it was run: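 HepG2 cells transiently transfected with multiplexed cis-element reporter units measuring endogenous transcription factor activity; reporter mRNA read 24 h after dosing by RT-PCR, fluorescent labelling, HpaI digestion and capillary electrophoresis. Bidirectional fit against DMSO baseline.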

[4] = ATG_NRF2_ARE_CIS: Attagene CIS-FACTORIAL HepG2 Assay for human Nuclear Factor Erythroid 2 Related Factor 2 (NFR2) response to Antioxidant Response Elements (ARE) (AID 2282992); settings: HepG2 Attagene ARE/NRF2 reporter, transcription factor activity; actives raise or lower the signal
How it was run: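 Readout: reporter mRNA quantified by RT-PCR plus FAM-labelled primer extension, HpaI digestion and capillary electrophoresis, 24 h after dosing transfected HepG2 cells. Gain or loss of signal is fitted bidirectionally against DMSO baseline.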

[5] = ATG_Oct_MLP_CIS: Attagene CIS-FACTORIAL HepG2 Assay for human Octamer-Binding Transcription Factor (Oct) (AID 2282993); settings: HepG2 Attagene cis-factorial Oct reporter, mRNA; actives raise or lower the signal
How it was run: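 Multiplexed cis-reporter assay in human liver HepG2 cells, 24 h incubation. Reporter RNA amplified and labelled, then resolved by capillary electrophoresis; DMSO serves as negative control and baseline.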

[6] = target: Cellular tumor antigen p53 (Homo sapiens) (UniProt P04637); assay: ATG_p53_CIS: Attagene CIS-FACTORIAL HepG2 Assay for human p53 Transcription Factor (AID 2282994); settings: HepG2 p53 cis-element reporter, Attagene mRNA; actives raise or lower the signal
How it was run: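 Read-out: reporter mRNA by RT-PCR plus capillary electrophoresis with fluorescence detection. Human HepG2 liver cells carried transfected multi-reporter cis-element constructs, dosed 24 h. Gain or loss of signal fitted bidirectionally against DMSO control.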

[7] = BSK_3C_TissueFactor: BioMAP Diversity Plus: 3C Assay for Tissue Factor Biomarker Activity (AID 2282997); settings: BioMAP 3C HUVEC, tissue factor biomarker readout; actives raise or lower the signal
How it was run: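 Readout: Tissue Factor ELISA. Cells: human primary umbilical vein endothelium. Time: 24 h after dosing. Analysis: bidirectional fit, DMSO baseline.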

[8] = BSK_3C_uPAR: BioMAP Diversity Plus: 3C Assay for Urokinase-type plasminogen activator receptor (uPAR) Biomarker Activity (AID 2282998); settings: BioMAP 3C HUVEC, uPAR biomarker ELISA; actives raise or lower the signal
How it was run: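 Dose primary human umbilical vein endothelial cells, incubate 24 h, measure cell-surface uPAR by ELISA, then fit the signal in both directions against the DMSO negative control.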

[9] = BSK_3C_VCAM1: BioMAP Diversity Plus: 3C Assay for Vascular cell adhesion molecule 1 (VCAM1) Biomarker Activity (AID 2282999); settings: BioMAP 3C HUVEC, VCAM1 ELISA, cytokine-stimulated; actives raise or lower the signal
How it was run: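 Vascular primary endothelium (human umbilical vein) was exposed to chemicals and assayed 24 h later. VCAM-1 levels came from ELISA, with DMSO serving as baseline for bidirectional fitting.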

[10] = BSK_4H_Eotaxin3: BioMAP Diversity Plus: 4H Assay for Eotaxin 3 Biomarker Activity (AID 2283000); settings: primary human endothelial cells (HUVEC); actives raise or lower the signal
How it was run: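 HUVEC, 24 h post-dose, ELISA for Eotaxin-3/CCL26. Gain or loss of signal fitted bidirectionally vs DMSO baseline.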

[11] = read-out: Intercellular Adhesion Molecule 1 (ICAM1), ICAM1 (gene 3383); assay: BSK_3C_ICAM1: BioMAP Diversity Plus: 3C Assay for Intercellular Adhesion Molecule 1 (ICAM1) Biomarker Activity (AID 2283003); settings: primary human endothelial cells (HUVEC); actives raise or lower the signal
How it was run: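 Using DMSO as baseline, bidirectional curve fitting was applied to ICAM-1 ELISA signals from HUVEC in the 3C system, measured 24 h after compound addition.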

[12] = BSK_3C_Proliferation: Cell Proliferation Assessment in the BioMAP Diversity Plus: 3C Assay (AID 2283006); settings: primary human endothelial cells (HUVEC);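 as to AC50: potency may reflect either rise or fall in cell number versus DMSO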
How it was run: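 Measured here: sulforhodamine B (0.1%) staining of TCA-fixed sub-confluent umbilical vein endothelial cultures 48 h post-dosing, absorbance 560 nm. DMSO served as negative control and baseline; both signal gain and loss were modelled.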

[13] = target: Peroxisome proliferator-activated receptor gamma (Homo sapiens) (UniProt P37231); assay: ATG_PPARg_TRANS: Attagene TRANS-FACTORIAL HepG2 Assay for human Peroxisome Proliferator-activated Receptor-gamma (PPARg) (AID 2283007; active = hit-call score of the fitted dose curve at least 0.9, where 1 is the maximum)
How it was run: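 HepG2 cells transiently transfected with multiplexed GAL4-UAS reporter units and exogenous chimeric NR-Gal4 proteins; reporter mRNA quantified after 24 h compound exposure by RT-PCR, fluorescent labelling, HpaI digestion and capillary electrophoresis; gain-of-signal fitted versus DMSO baseline.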

[14] = target: Nuclear receptor subfamily 1 group I member 2 (Homo sapiens) (UniProt O75469); assay: ATG_PXR_TRANS: Attagene TRANS-FACTORIAL HepG2 Assay for human Pregnane X Receptor (PXR) (AID 2283008; active = hit-call score of the fitted dose curve at least 0.9, where 1 is the maximum)
How it was run: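 Trans-factorial format: exogenous NR-Gal4 fusion activity, not endogenous factor, in transfected human HepG2 liver cells. After 24 h dosing, RNA isolated, reverse-transcribed, amplified and resolved by capillary electrophoresis; induction scored versus DMSO.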

[15] = target: human Retinoic Acid Receptor beta (RARb), RARB (gene 5915) (UniProt P10826); assay: ATG_RARb_TRANS: Attagene TRANS-FACTORIAL HepG2 Assay for human Retinoic Acid Receptor beta (AID 2283004; active = hit-call score of the fitted dose curve at least 0.9, where 1 is the maximum)
How it was run: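 HepG2 cells transiently transfected with multiplexed GAL4-UAS reporter units expressing chimeric NR–Gal4 fusions; 24 h compound exposure. Reporter mRNA quantified by RT-PCR, 6-FAM labelling, HpaI digestion and capillary electrophoresis; gain-of-signal fitted against DMSO baseline.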

[16] = target: Retinoic acid receptor alpha (Homo sapiens) (UniProt P10276); assay: ATG_RARa_TRANS: Attagene TRANS-FACTORIAL HepG2 Assay for human Retinoic Acid Receptor alpha (RARa) (AID 2283005; active = hit-call score of the fitted dose curve at least 0.9, where 1 is the maximum;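 as to AC50: potency for increased reporter signal meaning RARa activation over DMSO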)
How it was run: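 HepG2 cells transiently transfected with multiple reporter units expressing chimeric RARα-GAL4 fusion, with GAL4-UAS-driven reporters. After 24 h compound exposure, reporter mRNA induction quantified by RT-PCR and capillary electrophoresis with fluorescent labeling; gain-of-signal fitted relative to DMSO control.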

[17] = target: human Peroxisome Proliferator-activated Receptor alpha (PPARa), PPARA (gene 5465) (UniProt Q07869); assay: ATG_PPARa_TRANS: Attagene TRANS-FACTORIAL HepG2 Assay for human Peroxisome Proliferator-activated Receptor alpha (PPARa) (AID 2283001; active = hit-call score of the fitted dose curve at least 0.9, where 1 is the maximum;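 as to AC50: potency for gain of reporter signal over DMSO so agonist or activator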)
How it was run: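 Exposure: 24 h, transiently transfected HepG2 cells. Endpoint: GAL4-UAS reporter mRNA, RT-PCR with capillary electrophoresis fluorescence. Baseline: DMSO; increases fitted.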

[18] = target: human Peroxisome Proliferator-activated Receptor delta (PPARd), PPARD (gene 5467) (UniProt Q03181); assay: ATG_PPARd_TRANS: Attagene TRANS-FACTORIAL HepG2 Assay for human Peroxisome Proliferator-activated Receptor delta (PPARd) (AID 2283002; active = hit-call score of the fitted dose curve at least 0.9, where 1 is the maximum)
How it was run: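 Multiplexed trans-activation format: HepG2 liver cells expressing exogenous NR-Gal4 chimeras and GAL4-UAS reporters were exposed for 24 h. Reporter mRNA was detected by RT-PCR with capillary electrophoresis fluorescence; activity fitted as gain of signal relative to DMSO.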

[19] = target: human Retinoic Acid Receptor gamma (RARg), RARG (gene 5916) (UniProt P13631); assay: ATG_RARg_TRANS: Attagene TRANS-FACTORIAL HepG2 Assay for human Retinoic Acid Receptor gamma (RARg) (AID 2283009; active = hit-call score of the fitted dose curve at least 0.9, where 1 is the maximum;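 as to AC50: AC50 is for reporter induction above DMSO meaning RARg activation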)
How it was run: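 Gain-of-signal relative to DMSO is reported from fluorescent capillary electrophoresis of RT-PCR reporter products. These came from HepG2 cells expressing transfected RARg-GAL4 chimeras with UAS reporters, harvested 24 h after dosing.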

[20] = target: human RAR-related Orphan Receptor beta (RORb), RORB (gene 6096) (UniProt Q92753); assay: ATG_RORb_TRANS: Attagene TRANS-FACTORIAL HepG2 Assay for human RAR-related Orphan Receptor beta (RORb) (AID 2283010; active = hit-call score of the fitted dose curve at least 0.9, where 1 is the maximum)
How it was run: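 Multiplexed transcription-factor reporter assay: HepG2 cells transiently carrying NR-Gal4/GAL4-UAS constructs, 24 h treatment, mRNA quantified by RT-PCR plus capillary electrophoresis fluorescence; activity scored as induction over DMSO.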

Measured: AC50

Sequence of Retinoic acid receptor alpha (Homo sapiens) (P10276 whole entry, looked up, the tested form may be a part): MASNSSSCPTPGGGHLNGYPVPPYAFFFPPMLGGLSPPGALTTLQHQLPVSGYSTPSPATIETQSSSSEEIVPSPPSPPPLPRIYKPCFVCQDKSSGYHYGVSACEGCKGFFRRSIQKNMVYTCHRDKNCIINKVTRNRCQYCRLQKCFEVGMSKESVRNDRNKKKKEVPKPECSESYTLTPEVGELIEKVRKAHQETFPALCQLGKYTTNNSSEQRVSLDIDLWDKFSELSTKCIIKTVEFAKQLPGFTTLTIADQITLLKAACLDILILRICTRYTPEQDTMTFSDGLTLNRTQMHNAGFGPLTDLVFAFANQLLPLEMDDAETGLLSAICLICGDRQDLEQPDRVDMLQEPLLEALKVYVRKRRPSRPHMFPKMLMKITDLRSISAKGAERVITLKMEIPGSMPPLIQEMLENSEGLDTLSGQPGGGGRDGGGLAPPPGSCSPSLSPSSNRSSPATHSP
Sequence of Peroxisome proliferator-activated receptor gamma (Homo sapiens) (P37231 whole entry, looked up, the tested form may be a part): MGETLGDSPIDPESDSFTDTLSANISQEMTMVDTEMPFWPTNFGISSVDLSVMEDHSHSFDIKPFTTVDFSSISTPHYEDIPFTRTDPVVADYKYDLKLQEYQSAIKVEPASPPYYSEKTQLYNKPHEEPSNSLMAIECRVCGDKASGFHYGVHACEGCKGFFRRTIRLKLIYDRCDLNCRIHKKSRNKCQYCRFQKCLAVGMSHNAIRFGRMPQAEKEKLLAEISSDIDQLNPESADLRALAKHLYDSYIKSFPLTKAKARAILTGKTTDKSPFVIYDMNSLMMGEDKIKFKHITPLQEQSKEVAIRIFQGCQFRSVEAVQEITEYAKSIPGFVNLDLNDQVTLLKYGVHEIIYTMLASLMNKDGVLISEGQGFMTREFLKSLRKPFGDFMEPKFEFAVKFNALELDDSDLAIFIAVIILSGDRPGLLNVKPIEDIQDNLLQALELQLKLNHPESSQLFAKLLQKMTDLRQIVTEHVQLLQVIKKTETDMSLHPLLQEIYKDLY
Sequence of human Peroxisome Proliferator-activated Receptor delta (PPARd), PPARD (gene 5467) (Q03181 whole entry, looked up, the tested form may be a part): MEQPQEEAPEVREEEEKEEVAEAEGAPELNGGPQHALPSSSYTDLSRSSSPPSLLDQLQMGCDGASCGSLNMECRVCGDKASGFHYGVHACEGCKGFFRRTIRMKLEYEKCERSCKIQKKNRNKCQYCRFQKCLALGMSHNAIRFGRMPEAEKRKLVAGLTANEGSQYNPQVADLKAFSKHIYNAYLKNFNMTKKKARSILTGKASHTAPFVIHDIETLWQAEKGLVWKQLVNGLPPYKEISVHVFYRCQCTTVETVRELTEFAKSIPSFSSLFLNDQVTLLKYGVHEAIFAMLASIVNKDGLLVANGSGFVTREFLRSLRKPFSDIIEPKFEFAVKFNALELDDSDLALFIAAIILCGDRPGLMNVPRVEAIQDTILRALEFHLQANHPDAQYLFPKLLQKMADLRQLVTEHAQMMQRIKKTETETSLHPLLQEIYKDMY
Sequence of human Peroxisome Proliferator-activated Receptor alpha (PPARa), PPARA (gene 5465) (Q07869 whole entry, looked up, the tested form may be a part): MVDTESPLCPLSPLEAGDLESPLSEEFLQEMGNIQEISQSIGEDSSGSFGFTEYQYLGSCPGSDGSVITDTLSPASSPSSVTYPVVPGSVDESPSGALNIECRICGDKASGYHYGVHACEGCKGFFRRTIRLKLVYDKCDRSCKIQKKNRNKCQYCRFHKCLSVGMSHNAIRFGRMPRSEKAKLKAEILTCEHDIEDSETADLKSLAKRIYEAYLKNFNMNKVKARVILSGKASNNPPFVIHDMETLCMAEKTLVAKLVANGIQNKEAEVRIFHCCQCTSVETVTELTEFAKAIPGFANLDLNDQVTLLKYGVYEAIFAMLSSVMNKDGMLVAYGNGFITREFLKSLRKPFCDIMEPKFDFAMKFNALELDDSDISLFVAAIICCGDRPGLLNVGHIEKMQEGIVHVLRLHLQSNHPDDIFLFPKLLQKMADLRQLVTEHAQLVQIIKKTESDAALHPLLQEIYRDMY
Sequence of Myc proto-oncogene protein (Homo sapiens) (P01106 whole entry, looked up): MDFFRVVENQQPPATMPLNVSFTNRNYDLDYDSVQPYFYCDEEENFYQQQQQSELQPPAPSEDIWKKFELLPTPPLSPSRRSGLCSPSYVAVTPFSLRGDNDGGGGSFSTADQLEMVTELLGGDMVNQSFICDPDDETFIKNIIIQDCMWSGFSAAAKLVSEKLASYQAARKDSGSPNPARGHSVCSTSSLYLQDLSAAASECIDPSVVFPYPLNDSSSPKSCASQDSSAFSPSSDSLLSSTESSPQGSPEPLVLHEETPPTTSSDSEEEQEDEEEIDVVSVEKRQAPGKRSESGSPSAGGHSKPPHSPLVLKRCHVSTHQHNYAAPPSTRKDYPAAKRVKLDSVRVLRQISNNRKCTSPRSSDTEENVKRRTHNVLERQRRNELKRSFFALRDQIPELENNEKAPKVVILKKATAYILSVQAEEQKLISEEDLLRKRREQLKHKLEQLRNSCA
Sequence of human Retinoic Acid Receptor beta (RARb), RARB (gene 5915) (P10826 whole entry, looked up, the tested form may be a part): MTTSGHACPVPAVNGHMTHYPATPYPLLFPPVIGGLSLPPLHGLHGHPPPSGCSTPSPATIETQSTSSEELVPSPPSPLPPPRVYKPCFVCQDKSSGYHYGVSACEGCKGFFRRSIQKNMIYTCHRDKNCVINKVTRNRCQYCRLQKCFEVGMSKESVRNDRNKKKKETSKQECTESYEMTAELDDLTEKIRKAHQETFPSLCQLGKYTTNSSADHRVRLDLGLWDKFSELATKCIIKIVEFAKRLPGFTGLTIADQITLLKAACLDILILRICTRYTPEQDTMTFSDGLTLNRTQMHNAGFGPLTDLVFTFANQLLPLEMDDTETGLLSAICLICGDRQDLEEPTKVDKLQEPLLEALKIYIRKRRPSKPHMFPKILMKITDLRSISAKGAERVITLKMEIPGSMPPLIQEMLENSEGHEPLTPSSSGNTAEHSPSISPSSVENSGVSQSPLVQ
Sequence of Nuclear receptor subfamily 1 group I member 2 (Homo sapiens) (O75469 whole entry, looked up, the tested form may be a part): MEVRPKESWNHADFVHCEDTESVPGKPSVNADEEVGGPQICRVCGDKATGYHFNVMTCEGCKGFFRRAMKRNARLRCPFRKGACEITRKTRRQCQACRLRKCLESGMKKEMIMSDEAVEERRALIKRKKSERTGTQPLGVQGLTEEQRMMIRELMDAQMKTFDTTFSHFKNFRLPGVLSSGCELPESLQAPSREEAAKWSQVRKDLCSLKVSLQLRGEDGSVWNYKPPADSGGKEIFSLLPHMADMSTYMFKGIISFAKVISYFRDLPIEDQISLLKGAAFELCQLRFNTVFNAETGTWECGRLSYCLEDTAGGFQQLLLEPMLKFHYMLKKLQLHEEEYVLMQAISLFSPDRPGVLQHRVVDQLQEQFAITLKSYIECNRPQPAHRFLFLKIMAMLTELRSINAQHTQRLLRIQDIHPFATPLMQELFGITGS
Sequence of Cellular tumor antigen p53 (Homo sapiens) (P04637 whole entry, looked up): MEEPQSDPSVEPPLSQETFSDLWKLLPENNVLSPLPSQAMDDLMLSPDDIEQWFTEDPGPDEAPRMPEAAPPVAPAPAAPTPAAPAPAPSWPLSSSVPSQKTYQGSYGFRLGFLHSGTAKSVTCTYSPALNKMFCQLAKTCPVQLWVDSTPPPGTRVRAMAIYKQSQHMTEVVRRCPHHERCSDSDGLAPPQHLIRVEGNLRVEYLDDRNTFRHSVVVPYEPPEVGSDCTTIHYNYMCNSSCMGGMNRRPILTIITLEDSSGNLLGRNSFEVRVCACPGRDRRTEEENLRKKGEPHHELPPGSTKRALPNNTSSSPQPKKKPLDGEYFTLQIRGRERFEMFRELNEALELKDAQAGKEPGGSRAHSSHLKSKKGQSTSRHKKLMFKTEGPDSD
Sequence of human RAR-related Orphan Receptor beta (RORb), RORB (gene 6096) (Q92753 whole entry, looked up, the tested form may be a part): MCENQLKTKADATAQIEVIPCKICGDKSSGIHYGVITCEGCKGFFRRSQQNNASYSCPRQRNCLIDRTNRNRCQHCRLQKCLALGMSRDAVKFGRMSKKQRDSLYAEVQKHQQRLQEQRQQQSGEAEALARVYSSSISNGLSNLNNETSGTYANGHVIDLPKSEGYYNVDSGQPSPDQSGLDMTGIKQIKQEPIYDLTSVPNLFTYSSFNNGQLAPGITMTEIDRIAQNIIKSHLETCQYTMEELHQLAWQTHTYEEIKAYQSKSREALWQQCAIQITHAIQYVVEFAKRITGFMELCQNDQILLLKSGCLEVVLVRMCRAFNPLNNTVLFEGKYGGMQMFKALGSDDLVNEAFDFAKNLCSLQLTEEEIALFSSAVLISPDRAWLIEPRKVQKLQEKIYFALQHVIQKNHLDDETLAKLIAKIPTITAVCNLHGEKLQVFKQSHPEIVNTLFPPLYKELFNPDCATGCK
Sequence of human Retinoic Acid Receptor gamma (RARg), RARG (gene 5916) (P13631 whole entry, looked up, the tested form may be a part): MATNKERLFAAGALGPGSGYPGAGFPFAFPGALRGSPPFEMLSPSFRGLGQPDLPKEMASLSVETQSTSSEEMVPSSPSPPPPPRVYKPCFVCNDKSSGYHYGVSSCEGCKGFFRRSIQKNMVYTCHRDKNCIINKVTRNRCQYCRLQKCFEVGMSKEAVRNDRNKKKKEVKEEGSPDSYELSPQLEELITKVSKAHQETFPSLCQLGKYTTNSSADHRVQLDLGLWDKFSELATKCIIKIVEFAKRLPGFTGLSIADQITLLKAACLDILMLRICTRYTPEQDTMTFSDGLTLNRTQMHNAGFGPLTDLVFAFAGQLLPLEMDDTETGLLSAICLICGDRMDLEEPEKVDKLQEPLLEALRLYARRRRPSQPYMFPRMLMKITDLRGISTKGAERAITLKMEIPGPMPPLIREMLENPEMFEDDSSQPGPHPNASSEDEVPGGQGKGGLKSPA

C(=NC1CCCCC1)=NC1CCCCC1
active: [5] 5.24 µM | [7] 34 µM | [8] 9.69 µM | [9] 30.3 µM | [10] 6.27 µM | [11] 29.6 µM | [12] 28.6 µM
inactive: [1] | [2] | [3] | [4] | [6] | [13] | [14]

O=[N+]([O-])c1ccc(O)c([N+](=O)[O-])c1
not listed: [10] | [14] | [17] | [18] | [19] | [20]
inactive: all other assays above

CCCCCCCCSC(=O)Oc1cc(Cl)nnc1-c1ccccc1
active: [1] 73.7 µM | [4] 52.7 µM | [13] 24.3 µM
inactive: [2] | [3] | [5] | [6] | [17] | [18] | [14]

Clc1nc(Cl)nc(Cl)n1
inactive: [1] | [2] | [3] | [4] | [5] | [6] | [17] | [18] | [13]

CCOC(=O)/C=C(C)/C=C/C[C@@H](C)CCCC(C)C
inactive: [6] | [18]
active: [1] 180 µM | [2] 182 µM | [3] 43.2 µM | [4] 56.5 µM | [5] 25 µM | [7] 15.6 µM | [8] 33.1 µM | [9] 26.6 µM | [17] 64.9 µM | [11] 30.2 µM | [12] 20 µM | [13] 1.56 µM | [14] 5.32 µM

c1cc[c]([Hg][c]2ccccc2)cc1
active: [1] 20.6 µM | [5] 19 µM | [13] 25.2 µM
inactive: [2] | [3] | [4] | [6] | [17] | [18] | [14] | [20]

COc1cc(-c2ccc(N)c(OC)c2)ccc1N
inactive: [1] | [3] | [4] | [6] | [8] | [9] | [17] | [18] | [11] | [15] | [16] | [12] | [13] | [14] | [19] | [20]
active: [1] 79.8 µM | [5] 27.5 µM and 28.5 µM | [7] 4.68 µM and 3.97 µM | [16] 27.4 µM | [12] 28.8 µM | [19] 27.2 µM
